Reference: ChEMBL document CHEMBL3988442, “University of Dundee, Small-Polar-MMV Screening Library” (2021)
The whole screen tested about 48,000 compounds, of which about 13,000 (27%) showed an effect of 50% or more. The list shows a part of the results.

The compounds below were run on Wolbachia pipientis (assay: Anti-Wolbachia Cell-Based Screen). Conditions: 5 µM.
Assay type: functional
Parameters: scale not given: in the data most compounds retested in dose-response had high values
With `O=C1NCCO[C@H]2CN(C(=O)Cc3csc4ccccc34)CC[C@@H]12` the “Percent Effect” value was 14.47%. With `CCNC(=O)CN1CCCN(C(=O)C2CCCc3[nH]ncc32)CC1` (stereo not drawn) the “Percent Effect” value was 2.738%. In the case of `O=C(c1coc(-c2ccccc2)n1)N1CCCC1`, the “Percent Effect” value is reported as 6.616%. For `COC1CN(C(=O)Cc2cccs2)CCC(=O)N(C)c2ccccc21` (stereo not drawn), the “Percent Effect” value was 113.3%. In the case of `COc1ccc(C(=O)N2CCN3C(=O)CNC(=O)[C@@H]3C2)cc1`, the “Percent Effect” value is reported as -1.212%. In the case of `Cc1ccc(C(=O)N2CCSCC2)cc1NC(=O)NCCO`, the “Percent Effect” value is reported as -7.623%. In the case of `CN1C(=O)CCC12CCCN(C(=O)c1ccoc1)C2` (stereo not drawn), the “Percent Effect” value is reported as 1.769%. With `O=C(CC(F)(F)F)NCC(O)c1ccc2ccccc2c1` (stereo not drawn) the “Percent Effect” value was -2.994%. For `Cc1nc(-c2cnn(C)c2)nc2c1CN(C(=O)c1ccc[nH]1)CC2`, the “Percent Effect” value was -2.829%. For `Cc1ccc(C(=O)N2CCC3(CC2)CC(c2ccccc2)C(=O)N3)o1` (stereo not drawn), the “Percent Effect” value was -4.481%. With `COCCOCC(=O)N(Cc1cccc(C)c1)C(C)C` the “Percent Effect” value was -6.619%. In the case of `Cc1cc(CS(=O)(=O)NC2CCCc3ccccc32)on1` (stereo not drawn), the “Percent Effect” value is reported as -2.074%. `Cc1nn(C)c(Cl)c1C1CCCN1C(=O)CCNc1ncccn1` (stereo not drawn) was tested, and the “Percent Effect” value was 95.62%. In the case of `CCSC(C)C(=O)N1CCC(c2nn(C)c(=O)n2-c2ccccc2)CC1` (stereo not drawn), the “Percent Effect” value is reported as -5.623%. In the case of `CCc1n[nH]c(C(=O)NCCn2nccc2C)c1C`, the “Percent Effect” value is reported as 177.1%. `CNc1cc(C(=O)N2CCCCC2CCn2ccnc2C)ccn1` (stereo not drawn) was tested, and the “Percent Effect” value was 14.21%. With `CCOC(=O)Cn1c(=O)c(OCC)nc2cnccc21` the “Percent Effect” value was 100.3%. For `Cc1ccc(OCCC(=O)N2CCCC(n3nc(C)nc3C)C2)cc1` (stereo not drawn), the “Percent Effect” value was 93.22%. With `COC(=O)N1CCC(Nc2cccc(F)c2C(C)=O)C1` (stereo not drawn) the “Percent Effect” value was 18.09%. In the case of `CC(C)NS(=O)(=O)c1cc(C(=O)O)cc(-c2ccccc2F)c1`, the “Percent Effect” value is reported as 2.884%. `CCc1ccc2c(c1)C(CCNC(=O)Cc1ccc(F)cc1)C(=O)N2` (stereo not drawn) was tested, and the “Percent Effect” value was 3.277%. For `Cc1ccc(N2CCN(C(=O)[C@@H]3CCC(=O)N3)CC2=O)cc1`, the “Percent Effect” value was 107.8%. With `COc1ccc(CNC(=O)Cc2csc(C(C)=O)c2)cc1` the “Percent Effect” value was 2.837%. In the case of `CCn1nc(C(=O)N2CCCC2c2noc(C3CC3)n2)ccc1=O` (stereo not drawn), the “Percent Effect” value is reported as -10.37%. In the case of `Cc1ncc(C(=O)NC2CCN(CCOc3ccc(Br)cc3)CC2)s1`, the “Percent Effect” value is reported as -10.45%. With `NC(=O)NCC1CCCCN1C(=O)c1cccc(C(F)(F)F)c1` (stereo not drawn) the “Percent Effect” value was 3.602%. In the case of `CC(C)c1nnc(NCc2cc3n(n2)CCNC3)s1`, the “Percent Effect” value is reported as 7.297%. For `CC(C(=O)NCC(C)(C)c1ccc(Br)cc1)n1cncn1` (stereo not drawn), the “Percent Effect” value was 77.11%. In the case of `CCc1nnsc1C(=O)N(C)Cc1ccc(C)o1`, the “Percent Effect” value is reported as 0.8104%. `Cc1cc(C(F)(F)F)nc(C2CCN(C(=O)CO)CC2)n1` was tested, and the “Percent Effect” value was 124.3%. `COC(C(=O)NC1CCN(S(C)(=O)=O)CC1)c1ccccc1` (stereo not drawn) was tested, and the “Percent Effect” value was 12.34%. `CCCc1cc(C(=O)NCCn2nc3ccccn3c2=O)[nH]n1` was tested, and the “Percent Effect” value was 0.6756%. For `CNS(=O)(=O)c1ccc(CNC(=O)c2ccccn2)cc1`, the “Percent Effect” value was 0.2857%. With `CC(=O)N1CCCn2nc(CNS(=O)(=O)c3cc(C)cs3)cc2C1` the “Percent Effect” value was -1.939%. In the case of `CCOCCn1c(=O)n(CCC=C(C)C)c2cc(C(=O)O)cnc21`, the “Percent Effect” value is reported as -10.97%. With `CCOCC(=O)N1CCC(c2nc(-c3cccnn3)no2)CC1` the “Percent Effect” value was -10.28%. With `CC(C)N1C[C@@H](F)[C@@H](OCc2nc3ncccc3[nH]2)C1` the “Percent Effect” value was -12.53%. In the case of `Cc1ccc(-c2ncc(CNc3cnccc3CO)s2)o1`, the “Percent Effect” value is reported as 8.317%. For `CNC(=O)CS(=O)(=O)C1CCN(S(=O)(=O)C2CC2)CC1`, the “Percent Effect” value was -8.784%. With `Cc1ccc(F)cc1NC(=O)CNc1cccc2c1CCCC2` the “Percent Effect” value was -15.05%. With `COCc1cc(NCc2cc(F)ccc2F)n2nccc2n1` the “Percent Effect” value was 7.154%. `O=C(NCc1ccccc1)[C@H]1C[C@@H]2CN(S(=O)(=O)C3CC3)C[C@H]1O2` was tested, and the “Percent Effect” value was 0.5177%. With `CC(C)C(NC(=O)NCc1cccnc1N(C)C)c1cccs1` (stereo not drawn) the “Percent Effect” value was 97.46%. With `Cc1cc(CC(=O)NC(C)c2ccc(OCC3CC3)c(F)c2)n[nH]1` (stereo not drawn) the “Percent Effect” value was -4.858%. With `CC(NC(=O)NCC1(c2ccc(F)cc2)CC1)c1nncn1C` (stereo not drawn) the “Percent Effect” value was 98.23%. For `COCCO[C@H]1COCCN(Cc2ccc(OC)cc2)C1`, the “Percent Effect” value was -5.552%. For `c1ncn(Cc2nnc(C3CCN(C4CCOCC4)CC3)n2C2CC2)n1`, the “Percent Effect” value was -14.43%. `Cc1cc(CN2CCN(C(=O)c3sccc3C3CC3)CC2)no1` was tested, and the “Percent Effect” value was 143.4%. In the case of `Cc1ncc(CN(C)CC2CCCN2c2cccnn2)s1` (stereo not drawn), the “Percent Effect” value is reported as 0.5019%. For `CC(C)n1nc(CN2CCCC2)c2c1CN(CC1CC1)CC2.O=C(O)C(F)(F)F.O=C(O)C(F)(F)F`, the “Percent Effect” value was 114.1%. `Cn1ccc(CN2CCC(CO)CC2)cc1=O` was tested, and the “Percent Effect” value was -2.803%. With `CN(C)C[C@H]1OC[C@@H]2CCN(C(=O)c3ccc[nH]3)C[C@@H]21.O=C(O)C(F)(F)F` the “Percent Effect” value was -11.36%. With `CC(C)C(CNC(=O)Nc1cn[nH]c1)N1CCOCC1` (stereo not drawn) the “Percent Effect” value was 97.51%.
